# Data published in PubChem BioAssay (EPA / NIEHS).
# Results filed as inconclusive are left out. Activity calls are given as the source filed them. How the source made its calls, unless noted: active means hit-call score of the fitted dose curve at least 0.9, where 1 is the maximum; inactive means score below 0.9.
# Assays:
# DIO2 (gene 1734) = assay: CCTE_GLTED_hDIO2: CCTE's human Deiodinase 2 (DIO2) Inhibition Assay, Great Lakes Toxicology and Ecology Division (GLTED) Lab (AID 2284050; active means hit-call score of the fitted dose curve at least 0.9, where 1 is the maximum)
# Outline: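 Cell-free human DIO2 incubated 3 h with chemical; liberated iodide quantified by Sandell-Kolthoff absorbance. Triplicate plates; loss of signal fitted vs DMSO.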
# DIO3 (gene 1735) = assay: CCTE_GLTED_hDIO3: CCTE's human Deiodinase 3 (DIO3) Inhibition Assay, Great Lakes Toxicology and Ecology Division (GLTED) Lab (AID 2284055; active means hit-call score of the fitted dose curve at least 0.9, where 1 is the maximum;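 further: potency is for inhibition seen as loss of released iodide signal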)
# Outline: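 Human DIO3 from an adenovirus expression system is incubated 3 h with test chemical. Released iodide is quantified by Sandell-Kolthoff absorbance, in triplicate plates. Loss of signal is fitted relative to DMSO.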
# [1] = CCTE_Shafer_MEA_dev_bursting_electrodes_number: CCTE's Neural Network Formation Assay for Number of Bursting Electrodes, Shafer Lab (AID 2284043; active means hit-call score of the fitted dose curve at least 0.9, where 1 is the maximum)
# Outline: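 Primary rat cortical neurons were cultured on PEI-coated 48-well MEA plates (16 electrodes/well) and exposed from plating through day 12, with compound renewed at feeds on DIV 5 and 9. Electrodes bursting ≥1 per 2 min were counted on DIV 5, 7, 9, 12; trapezoidal AUC taken.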
# [2] = CCTE_Shafer_MEA_dev_per_burst_interspike_interval: CCTE's Neural Network Formation Assay for Burst Interspike Interval, Shafer Lab (AID 2284044);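 further: mean spike spacing inside bursts as AUC over recordings on days 5 7 9 12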
# Outline: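 Primary rat cortical neurons on 48-well MEA plates, exposed from day 0 through day 12, treatment renewed at DIV 5 and 9. Within-burst interspike interval recorded days 5, 7, 9, 12, well-averaged, summarised as AUC; negative fit versus DMSO.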
# [3] = CCTE_Shafer_MEA_dev_burst_duration_mean: CCTE's Neural Network Formation Assay for Mean Burst Duration, Shafer Lab (AID 2284045)
# Outline: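 Primary rat cortical neurons on PEI-coated 16-electrode MEA wells, exposed from plating through day 12 with compound renewed at DIV 5 and 9; spontaneous activity recorded days 5, 7, 9, 12. Well-mean burst duration collapsed as trapezoidal AUC, fitted for loss versus DMSO.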
# [4] = CCTE_Shafer_MEA_dev_interburst_interval_mean: CCTE's Neural Network Formation Assay for Mean Interburst Interval, Shafer Lab (AID 2284046);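 further: well-mean interburst interval of bursting electrodes as AUC over four recording days; curve fitted for decrease in interburst interval relative to DMSO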
# Outline: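 Recordings on days 5, 7, 9 and 12 give well-mean interburst interval across actively bursting electrodes, summarized as area under the curve. Cultures: rat cortical neurons, continuous exposure from day 0, compound renewed at feeds; decrease analyzed versus DMSO.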
# [5] = CCTE_Shafer_MEA_dev_inter_network_spike_interval_mean: CCTE's Neural Network Formation Assay for Mean Inter-network Spike Interval, Shafer Lab (AID 2284047)
# Outline: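 Primary rat cortical neurons on 16-electrode MEA wells, exposed from plating day 0 through DIV 12, compound renewed at DIV 5 and 9 media changes. Mean interval between network-spike peaks recorded DIV 5, 7, 9, 12; collapsed as trapezoidal AUC, fitted downward versus DMSO.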
# [6] = CCTE_Shafer_MEA_dev_network_spike_number: CCTE's Neural Network Formation Assay for Number of Network Spikes, Shafer Lab (AID 2284048);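 further: synchronized bursts across electrodes counted on days 5 7 9 12 and integrated as AUC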
# Outline: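 Primary rat cortical neurons were seeded at 1.5 x 10^5 cells/well on PEI-coated 16-electrode MEA wells with laminin, exposed from plating day 0, compound renewed at DIV 5 and 9. Network spikes were recorded on days 5, 7, 9, 12 and summarized as trapezoidal AUC versus DMSO.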
# [7] = CCTE_Shafer_MEA_dev_network_spike_peak: CCTE's Neural Network Formation Assay for Mean Number of Electrodes in Network Spike, Shafer Lab (AID 2284049)
# Outline: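 Continuous 12-day exposure of rat cortical cultures, starting at plating, on MEA plates. Endpoint: electrodes participating in network-spike peaks, AUC across DIV 5–12, DMSO as negative control.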
# [8] = CCTE_Shafer_MEA_dev_spike_duration_mean: CCTE's Neural Network Formation Assay for Mean Spike Duration, Shafer Lab (AID 2284051);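 further: mean network spike duration pooled as area under curve over DIV 5 to 12 recordings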
# Outline: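 Primary rat cortical neurons on 16-electrode MEA wells (PEI-coated, laminin in plating drop), exposed from plating through DIV 12 with compound renewed at DIV 5 and 9. Mean network-spike duration recorded DIV 5, 7, 9, 12; trapezoidal AUC across days, DMSO baseline.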
# [9] = CCTE_Shafer_MEA_dev_network_spike_duration_std: CCTE's Neural Network Formation Assay for Standard Deviation of Network Spike Duration, Shafer Lab (AID 2284052);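 further: area under curve of spike duration SD across recording days 5 to 12; hits are decreases in network spike duration SD versus DMSO vehicle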
# Outline: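 Primary rat cortical neurons on PEI-coated 16-electrode MEA wells, exposed from plating day 0 through day 12 with compound renewed at DIV 5 and 9. Network spike duration SD recorded on days 5, 7, 9, 12, collapsed as trapezoidal AUC; loss-of-signal fit versus DMSO.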
# [10] = CCTE_Shafer_MEA_dev_per_network_spike_spike_number_mean: CCTE's Neural Network Formation Assay for Mean Number of Spikes in a Network Spike, Shafer Lab (AID 2284053)
# Outline: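 Primary rat cortical neurons on 48-well, 16-electrode MEA plates were exposed from plating to DIV 12, with dosing renewed on DIV 5 and 9. Spikes per network spike (0.05 s peak window) were recorded on DIV 5, 7, 9 and 12 and collapsed as trapezoidal AUC versus DMSO.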
# [11] = CCTE_Shafer_MEA_dev_per_network_spike_spike_percent: CCTE's Neural Network Formation Assay for Percent of Spikes in a Network Spike, Shafer Lab (AID 2284054)
# Outline: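 Primary rat cortical neurons on 16-electrode MEA wells (PEI-coated, laminin at plating), exposed from day 0 with renewal at DIV 5 and 9; spikes within 0.05 s of network-spike peaks over total spikes, AUC across days 5, 7, 9, 12.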
# [12] = CCTE_Shafer_MEA_dev_LDH: CCTE's Lactate Dehydrogenase Assay for Cytotoxicity in the Neural Network Formation Assay, Shafer Lab (AID 2284068; active means hit-call score of the fitted dose curve at least 0.9, where 1 is the maximum;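 further: exposure for twelve days from plating with re-dosing on DIV 5 and 9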)
# Outline: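 Primary rat cortical neurons were plated on PEI/laminin MEA plates and exposed from day 0 for twelve days, with compound renewed at DIV 5 and 9. Cytotoxicity was determined by spectrophotometric LDH assay relative to DMSO.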
# [13] = CCTE_Shafer_MEA_dev_AB: CCTE's Alamar Blue Assay for Cytotoxicity in the Neural Network Formation Assay, Shafer Lab (AID 2284083; active means hit-call score of the fitted dose curve at least 0.9, where 1 is the maximum;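 further: twelve days of exposure from plating with re-dosing on DIV 5 and 9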)
# Outline: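 Primary rat cortical neurons on PEI-coated 48-well MEA plates, 1.5 x 10^5 cells/well in laminin drop; compound exposure from day 0 of plating for twelve days, renewed at medium changes on DIV 5 and 9. Viability read as resazurin reduction by fluorescence, relative to DMSO.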
# [14] = CCTE_Shafer_MEA_dev_mutual_information_norm: CCTE's Neural Network Formation Assay for Mutual Information Normalization, Shafer Lab (AID 2284091)
# Outline: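 Rat cortical cultures, 48-well MEA, continuous exposure DIV 0–12 with full media/compound change DIV 5 and 9. Readout: inter-electrode mutual information, AxIS adaptive spike detection; AUC across DIV 5/7/9/12 recordings; DMSO baseline, negative fitting direction.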
# [15] = CCTE_Shafer_MEA_acute_LDH: CCTE's Lactate Dehydrogenase Assay for Cytotoxicity in the Neural Acute Assay, Shafer Lab (AID 2284086; active means hit-call score of the fitted dose curve at least 0.9, where 1 is the maximum;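 further: active means LDH release rises above DMSO vehicle level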)
# Outline: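 Medium from rat cortical neuron MEA cultures sampled right after the 40 min compound-exposure recording; released LDH measured by absorbance at 490 nm. Analyzed as signal gain relative to DMSO.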
smiles,measurement,setting,value
CCOC(=O)[C@@H](C)Oc1ccc(Oc2nc3ccc(Cl)cc3o2)cc1,AC50,DIO2 (gene 1734),23.5 µM (active)
same,AC50,DIO3 (gene 1735),7.15 µM (active)
C=C1CC[C@H](O)C/C1=C/C=C1\CCC[C@]2(C)[C@@H]([C@H](C)/C=C/[C@H](C)C(C)C)CC[C@@H]12,AC50,DIO2 (gene 1734),19.8 µM (active)
same,AC50,DIO3 (gene 1735),2.3 µM (active)
COCCOCCOCCO,outcome,[1],inactive
same,outcome,[2],inactive
same,outcome,[3],inactive
same,outcome,[4],inactive
same,outcome,[5],inactive
same,outcome,[6],inactive
same,outcome,[7],inactive
same,outcome,[8],inactive
same,outcome,[9],inactive
same,outcome,[10],inactive
same,outcome,[11],inactive
same,outcome,[12],inactive
same,outcome,[13],inactive
same,outcome,[14],inactive
Oc1ccc2cc(SSc3ccc4cc(O)ccc4c3)ccc2c1,AC50,DIO2 (gene 1734),22.2 µM (active)
same,AC50,DIO3 (gene 1735),3.47 µM (active)
CN(C)CCOC(C)(c1ccccc1)c1ccccn1 (stereo not drawn),outcome,[1],inactive
same,outcome,[2],inactive
same,outcome,[3],inactive
same,outcome,[4],inactive
same,outcome,[5],inactive
same,outcome,[6],inactive
same,outcome,[7],inactive
same,outcome,[8],inactive
same,outcome,[9],inactive
same,outcome,[10],inactive
same,outcome,[11],inactive
same,outcome,[12],inactive
same,outcome,[13],inactive
same,outcome,[14],inactive
CCCCC(CC)COC(=O)c1ccc(O)cc1 (stereo not drawn),AC50,DIO2 (gene 1734),82.5 µM (active)
same,AC50,DIO3 (gene 1735),79.1 µM (active)
FC(F)(F)COCC(F)(F)F,outcome,[2],inactive
same,outcome,[3],inactive
same,outcome,[4],inactive
same,outcome,[5],inactive
same,outcome,[6],inactive
same,outcome,[7],inactive
same,outcome,[8],inactive
same,outcome,[9],inactive
same,outcome,[10],inactive
same,outcome,[11],inactive
same,outcome,[14],inactive
CCOc1ccc(N=Nc2ccc(C=Cc3ccc(N=Nc4ccc(OCC)cc4)cc3S(=O)(=O)O)c(S(=O)(=O)O)c2)cc1,AC50,DIO2 (gene 1734),43.9 µM (active)
same,AC50,DIO3 (gene 1735),35.6 µM (active)
C=C(C)C(=O)OCCOC1CC2CC1C1C=CCC21 (stereo not drawn),AC50,DIO2 (gene 1734),13 µM (active)
same,AC50,DIO3 (gene 1735),6.43 µM (active)
CCCCCCC(CO)CCCC (stereo not drawn),outcome,[15],inactive
O=C(Nc1ccc2c(O)c(N=Nc3ccc(N=Nc4ccc(S(=O)(=O)O)cc4)cc3)c(S(=O)(=O)O)cc2c1)c1ccccc1,outcome,[15],inactive
CCc1cc(Cc2cc(CC)cc(C(C)(C)C)c2O)c(O)c(C(C)(C)C)c1,AC50,DIO2 (gene 1734),83.3 µM (active)
same,AC50,DIO3 (gene 1735),10.7 µM (active)
O=CCc1ccccc1,outcome,DIO2 (gene 1734),inactive
same,AC50,DIO3 (gene 1735),74.8 µM (active)
C=CC(C)(O)CCC=C(C)C (stereo not drawn),outcome,[15],inactive
